This excerpt belongs to a sample that is enriched for hits.
ALOX12 inh: blocks human arachidonate 12S-lipoxygenase | purified 12hLO, xylenol orange hydroperoxide absorbance | AID 1671190 | Potency, µM (doses to about 108 µM), without a hit: top-dose activity change, negative = inhibition, usual class: inhibitors | 580,000 tested, 1.1% active; further: on the % scale 0 is the no-effect control and ±100 the full control effect
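Purified human 12hLO (150 nM final) in 25 mM Hepes, 0.01% Triton X-100, pH 7.0 was preincubated 15 min at room temperature with compound. Then 40 uM arachidonic acid was added, 30 min. Hydroperoxide was read by Fe-XO absorbance ratio 573/405 nm.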
Glioma ERSR ind: inducers of ER stress response in human glioma cells | 420,000 tested, 0.02% active | Potency, µM, for the others: at the highest dose activation, most hits filed as activators | AID 602332 | U87-MG GRP78 promoter luciferase reporter, 16 h; further: series mostly up to about 76 µM; % of control where 0% means no effect; nearly all actives have a fitted effect of over 35% in size
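ERSR induction read as luciferase luminescence (Bright-Glo, 10 min at room temperature) in stably transfected human U87-MG glioma cells exposed to compounds for 16 h, using GRP78 as sensor.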
VDR inh: inhibitors of human vitamin D receptor; 400,000 tested, 0.93% active; VDR-SRC2-3 peptide fluorescence polarization, 2 h; Potency, µM, without a hit: max response, negative = inhibition, most hits filed as inhibitors; P11473; further: on the % scale 0 is the no-effect control and ±100 the full control effect
Target sequence (P11473 whole entry, looked up): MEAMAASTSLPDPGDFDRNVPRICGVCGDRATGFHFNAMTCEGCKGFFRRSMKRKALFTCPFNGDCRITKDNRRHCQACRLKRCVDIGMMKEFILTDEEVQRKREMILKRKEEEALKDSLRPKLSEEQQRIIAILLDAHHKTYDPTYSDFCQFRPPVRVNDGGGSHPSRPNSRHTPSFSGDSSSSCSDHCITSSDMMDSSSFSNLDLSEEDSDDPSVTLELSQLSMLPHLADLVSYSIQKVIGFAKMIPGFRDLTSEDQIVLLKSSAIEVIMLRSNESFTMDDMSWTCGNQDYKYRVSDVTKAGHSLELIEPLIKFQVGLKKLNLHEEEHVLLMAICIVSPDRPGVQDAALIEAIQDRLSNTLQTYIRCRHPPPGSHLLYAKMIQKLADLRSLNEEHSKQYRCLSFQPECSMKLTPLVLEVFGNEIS
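Two reagent solutions held at 4 deg C in the dark were dispensed, compounds pinned at 23 nl, and the mixture incubated 2 h at room temperature. Read-out: fluorescence polarization of VDR–SRC2-3 peptide binding.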
G9a block: inhibitors of human histone lysine methyltransferase G9a; Potency, µM (doses to about 102 µM), for the others: at the top dose activity, negative = inhibition, most hits filed as inhibitors; 350,000 tested, 8.8% active; G9a H3K9 monomethylation, AlphaScreen, 2 h; AID 504332; Q96KQ7; further: on the % scale 0 is the no-effect control and ±100 the full control effect; nearly all actives have a fitted effect of over 75% in size
Target sequence (Q96KQ7 913-1193 limits assumed): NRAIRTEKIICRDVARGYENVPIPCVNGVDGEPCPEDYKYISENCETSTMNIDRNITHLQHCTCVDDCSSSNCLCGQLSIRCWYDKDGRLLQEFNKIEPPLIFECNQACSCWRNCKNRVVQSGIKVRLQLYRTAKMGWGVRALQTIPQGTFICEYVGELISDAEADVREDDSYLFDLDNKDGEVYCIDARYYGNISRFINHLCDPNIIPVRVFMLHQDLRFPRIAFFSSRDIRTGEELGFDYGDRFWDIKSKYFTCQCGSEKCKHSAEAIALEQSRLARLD
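G9a (20 nM) preincubated 15 min RT with compounds, then 500 nM biotinylated H3K9 peptide and 20 uM SAM added; 2 h RT reaction. Monomethyl-H3K9 product detected by AlphaScreen with anti-H3K9me1 antibody, streptavidin donor and anti-rabbit IgG acceptor beads.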
Sfp inh: Sfp phosphopantetheinyl transferase inhibition; Q9F4F7; Biochemical Sfp PPTase activity, qHTS; Potency, µM, for the others: largest response in the series, negative = inhibition, usual class: inhibitors; 310,000 tested, 3.5% active;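 further: the enzyme is Sfp with the accession as filed and its product quenches rhodamine fluorescence; 0% = enzyme reaction without inhibitor and -100% = no enzyme wells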
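Buffer: 50 mM Hepes-Na pH 7.6, 10 mM MgCl2, 0.01% Nonidet P-40, 0.01% BSA. Enzyme 15 nM, pre-exposed to compound 15 min; substrates then added and fluorescence change tracked over 30 min.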
The depositor's hits bear a star; u = inconclusive; x = no result given; ! = repeats disagree; [ ] = another dose, or the depositor's remark. The call rests on the fitted dose curve; in most records, active means well fitted curve in the direction sought with a large enough effect; inconclusive means small, poorly fitted or top-dose-only effect, or another doubt; inactive means no such curve, though single readings can be large; an effect the other way counts as inactive or inconclusive. Potency means the concentration at half of the fitted maximal effect.

SMILES	ALOX12 inh	Glioma ERSR ind	VDR inh	G9a block	Sfp inh
CCCn1c(C2CC(=O)N(c3cccc(C(F)(F)F)c3)C2)nc2ccccc21 (configuration not stated)	-15%	x	x	x	x
CC(C)(C)C(=O)Nc1nnc(-c2ccncc2)o1	-6%	-4%	8%	79µM*	-9%
COc1ccc(S(=O)(=O)C(C#N)c2nc3ccccc3nc2N2CCCCC2)cc1 (configuration not stated)	u	5%	7%	13µM*	-4%
Cc1c(NC(=O)CN2CC(C)OC(C)C2)c(=O)n(-c2ccccc2)n1C (configuration not stated)	u	-1%	-1%	16µM*	u
CC(=O)OCC1=C(C(=O)O)N2C(=O)[C@@H](NC(=O)Cc3cccs3)[C@@H]2SC1	x	-6%	-4%	u	-5%
CC1=C[C@@H](CN(C)Cc2cccnc2)[C@H](C(C)C)C[C@H]1Cc1nnc(-c2ccc([N+](=O)[O-])cc2)o1	138%	x	x	x	x
C=C(C)COc1ccc2c(C)c(CC(=O)Nc3ccc4c(c3)OCO4)c(=O)oc2c1	9%	x	x	x	x
CC1(C)Cc2c(sc(N)c2C#N)C(C)(C)N1	-1%	-3%	-5%	x	18µM*
C=CCOc1ccc(CNCc2ccco2)cc1	-17%	x	x	x	x
COCCCNC(=S)Nc1ccc(N2CCCCC2)cc1	-26%	3%	28%	u	-11%
O=C(Nc1nc(-c2ccccc2)cs1)c1ccco1	0%	8%	-8%	u	16%
CCCNc1c(NC(=O)NCc2ccc(C)cc2)c(=O)oc2ccccc12	3%	x	x	x	x
COc1cc(C(c2c(C)[nH][nH]c2=O)c2c(C)[nH][nH]c2=O)ccc1OC(C)C	13%	0%	u	-42%	0%
Cc1cc(C)c(S(=O)(=O)Nc2ccc[nH]c2=O)c(C)c1	u	-6%	10%	8.9µM*	50µM*
NC(=S)N/N=C/c1ccc(-n2nncc2-c2ccc(Cl)cc2)cc1	x	-2%	0%	45µM*	-2%
CCNc1sc(C(C)=O)c(N)c1C#N	3.2µM*	x	x	x	x
COc1cc(/C=N/N(C)C)cc(Br)c1O	-6%	-9%	16%	14µM*	-10%
CCOc1cc([C@@H]2C[C@H]3CN(c4ccccc4)C(=O)[C@]34CCCN24)ccc1OC	-8%	-2%	1%	50µM*	-7%
CC(C)(CO)Cc1cc(C(C)(C)C)c(O)c(C(C)(C)C)c1	u	-3%	-11%	-9%[59 µM]	16%
COc1ccc2c(c1)c1nc3ccccc3nc1n2CCn1c(=O)oc2ccccc21	-1%	-2%	16%	-10%[59 µM]	8%
O=C(O)c1ccccc1C(=O)c1ccc(N2CCCC2)c([N+](=O)[O-])c1	u	1%	4%	u	-18%
COCCOc1ccc(C(F)(F)F)cc1NC(=O)c1ccc(C)cc1	0%	-3%	0%	4%[59 µM]	8%
COc1ccc(NC(=O)C2CC(=O)n3cnnc3S2)cc1 (configuration not stated)	0%	-1%	-3%	u	56µM*
CCOC(=O)c1ccc(N=C2C(=S)N(c3ccc(C(=O)OCC)cc3)C(=N)N2/N=C/c2ccccc2)cc1	-24%	2%	u	4µM*	-2%
CC1CCCCC1NC(=O)c1cccc(S(=O)(=O)N2CCN(C)CC2)c1 (configuration not stated)	10%	-5%	6%	45µM*	x
SMILES	ALOX12 inh	Glioma ERSR ind	VDR inh	G9a block	Sfp inh
O=C(NC1CC2CCC1C2)C1(c2ccccc2)CCC1 (configuration not stated)	5%	x	x	x	x
CCCCCCOc1ccc(N2C(=O)CC(SCCN)C2=O)cc1 (configuration not stated)	-23%	4%	10%	u	-13%
CCOC(=O)CN1NC2(CCCCCCC2)NC1=S	0%	-3%	-8%	2.2µM*	40µM*
CN(C)S(=O)(=O)c1cccc(NC(=O)CNC2CCCCC2)c1	-35%	-4%	-18%	50µM*	-10%
COc1ccc(-n2cnnc2SC(C)c2nc3sc(C)c(C)c3c(=O)[nH]2)cc1 (configuration not stated)	-22%	x	x	u	89µM*
O=C(NCCNC(=O)c1ccccc1O)c1ccccc1O	10%	1%	5%	-9%[0.501 µM]	13%
CCC1(CC)NC(=O)N(CC(=O)OCC(=O)NC(=O)c2ccc(Cl)cc2)C1=O	40%	-1%	8%	3%	4%
O=C(COc1ccccc1)N1CCc2ccccc21	-11%	9%	17%	u	10%
CCc1cccc(CC)c1NC(=O)CCS(=O)(=O)c1ccc(Br)s1	-16%	-4%	-1%	22µM*	x
Cc1cccc(OC[C@H]2C[C@@H](NC(=O)C3CCCC3)[C@H](O)[C@@H]2O)n1	2%[176 µM]	x	x	x	x
Cc1nc(-c2ccc(NS(=O)(=O)c3ccccc3)cc2)cs1	-10%	-1%	-6%	-31%	-19%
O=C(Nc1nc2c(F)cc(F)cc2s1)C1CCN(C(=O)c2ccc(F)cc2)CC1	u	-2%	0%	45µM*	x
O=C1/C(=C\Nc2ccc(Cl)cc2)CCN1c1ncccn1	u	3%	1%	1%[0.501 µM]	89µM*
CSc1cccc(NC(=S)NCCCN2CCN(c3ccc(F)cc3)CC2)c1	9%	-1%	-15%	50µM*	14%
O=c1c2ccccc2c(-c2n[nH]c(=S)o2)nn1Cc1ccccc1	u	3%	-13%	4µM*	79µM*
CCc1c(C)sc(NC(C)=O)c1C#N	32µM*	x	x	x	x
COc1cccc(CNc2ccc(N3CCCCC3)cc2)c1OC	-40%	-2%	-22%	u	2.8µM*
CC(C)c1nc(NCc2ccccc2)c(C#N)c2c1CCCC2	0%	-4%	2%	25%	9%
CC(CC1C(C#N)=C(N)SC(N)=C1C#N)c1ccccc1 (configuration not stated)	u	4%	u	10µM*	7.9µM*
CCOC(=O)c1c(-c2ccc(C)cc2)csc1NC(=O)c1cc(=O)c2cc(Cl)ccc2o1	-6%	-5%	0%	14%[59 µM]	x
O=C(/C=C/c1ccccc1)c1cc2ccccc2o1	0%	x	x	x	x
CCC1(C(=O)OC)NC(c2ccco2)C2C(=O)N(c3ccc(F)cc3)C(=O)C21 (configuration not stated)	-1%	-2%	-12%	45µM*	-10%
CCOC(=O)c1cc2c(=O)n3ccccc3nc2n(Cc2ccco2)c1=NC(=O)c1ccc(OC)cc1OC	-26%	-1%	u	-34%	45µM*
Cc1ccccc1NC(=S)/C(=C(\[O-])c1cc(C)n(Cc2ccccc2Cl)c1C)[n+]1ccccc1	u	0%	-22%	50µM*	-6%
CCCCn1c(N)c(N(CCOC)C(=O)C2CCN(C(=O)c3ccc(Cl)cc3)CC2)c(=O)[nH]c1=O	-16%	-4%	-1%	56µM*	x
SMILES	ALOX12 inh	Glioma ERSR ind	VDR inh	G9a block	Sfp inh
COc1cc(Br)c(CN2CCCN(C)CC2)cc1OC	-8%	-3%	-13%	71µM*	-2%
CCCC(=N)C1=C(O)CC(CC(C)SCC)CC1=O (configuration not stated)	0%	-3%	11%	-14%	21%
CNC(=O)[C@H]1C[C@H](Oc2cccnc2)CN1S(=O)(=O)c1ccccc1C	24%	x	x	x	x
CCOC(=O)c1c(NC(=O)C(=O)NCc2ccco2)sc2c1CC(C)(C)OC2	5%	x	x	x	x
Fc1cccc(/C=N/Nc2nncc3ccccc23)c1	0%	-8%	u	11%	-9%
CCOC(=O)c1c(C)nc2c(c1-c1cc(OC)ccc1OC)C(=O)c1ccccc1-2	0%	-3%	2%	u	-20%
CCc1ccc(CNc2nc3nc(CC)cc(=O)n3[nH]2)cc1	-8%	x	x	x	x
Cc1cc(C)n(-c2nc(C(=O)O)cs2)n1	-11%	-3%	4%	50µM*	10%
COc1ccc(CCNC(=O)C2CC(c3cc(OC)c(OC)c(OC)c3)=NO2)cc1OC (configuration not stated)	-7%	x	x	x	x
CCC1(C(=O)OC)NC(c2ccco2)C2C(=O)N(c3ccccc3)C(=O)C21 (configuration not stated)	0%	-6%	-16%	9%[59 µM]	-12%
CCCCN(C)C(=O)c1sc2nc(C(C)(C)C)nc(C)c2c1C	7%	x	x	x	x
Cc1nccn1CCc1n[nH]c(=S)n1Cc1ccccc1	-19%	2%	17%	2µM*	3%

From PubChem
